Data from PubChem BioAssay (NCI).
Compounds without any hit were thinned out: in the full panel of roughly 83,000, 20% have a hit.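 In brief: 96-well plates, 48 h treatment, single concentration, percent growth endpoint.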 Values without a mark were called inactive. The source made the active and inactive calls. How the source made its calls: active means growth percent below 10; inactive means the rest.

What was measured:
Assay in all cases: NCI-60 one-dose screen, 48 h (100 = growth as untreated, 0 = no growth, -100 = all killed)
[1] = system: NCI-H322M lung; conditions: 10 µM
[2] = system: HOP-62 NSCLC; conditions: 10 µM
[3] = system: NCI-H460 lung; conditions: 10 µM
[4] = system: NCI-H522 lung; conditions: 10 µM
[5] = system: A549/ATCC NSCLC; conditions: 10 µM
[6] = system: DU-145 prostate; conditions: 10 µM
[7] = system: MALME-3M melanoma; conditions: 10 µM
[8] = system: SF-268 CNS; conditions: 10 µM
[9] = system: SF-295 CNS; conditions: 10 µM
[10] = system: SF-539 CNS; conditions: 10 µM
[11] = system: UACC-257 melanoma; conditions: 10 µM
[12] = system: M14 melanoma; conditions: 10 µM
[13] = system: HCT-15 colon; conditions: 10 µM
[14] = system: HT29 colon; conditions: 10 µM
[15] = system: SNB-75 CNS; conditions: 10 µM
[16] = system: PC-3 prostate; conditions: 10 µM
[17] = system: SK-MEL-5 melanoma; conditions: 10 µM
[18] = system: UACC-62 melanoma; conditions: 10 µM
[19] = system: SK-MEL-2 melanoma; conditions: 10 µM
[20] = system: HL-60(TB) leukemia; conditions: 10 µM unless noted

Compound	growth [1]	growth [2]	growth [3]	growth [4]	growth [5] [%]	growth [6]	growth [7]	growth [8] [%]	growth [9]	growth [10]	growth [11]	growth [12]	growth [13]	growth [14]	growth [15]	growth [16]	growth [17]	growth [18] [%]	growth [19]	growth [20]
CC12OOC(C)(OO1)C2CCC(=O)NCCCNc1ccnc2cc(Cl)ccc12 (stereo not given)	97.1%	95.1%	88.6%	-77.8% (active)	87.8	-74.4% (active)	-94.6% (active)	101	102%	52.9%	96.2%	86%	-45.1% (active)	35%	103%	84.1%	86.4%	87.2	100%	96.6%
COC(=O)CCn1c(-c2ccc(-n3cc(-c4ccc(O[C@H]5O[C@@H]6OC7(C)CC[C@H]8[C@H](C)CC[C@@H]([C@H]5C)[C@@]68OO7)cc4)nn3)cc2)nc2ccccc21	46.7%	32%	11.4%	-22.8% (active)	30.9	34%	0.0576% (active)	31.8	21.1%	20.9%	27.9%	25.4%	10.4%	22.5%	48.5%	25.7%	1.38% (active)	10.8	-6.2% (active)	-3.65% (active)
COP(=O)(CC(F)(F)C(F)(F)F)OC	109%	99.7%	95.9%	-71.5% (active)	87.4	9.69% (active)	-59.1% (active)	88.4	100%	4.99% (active)	-36.5% (active)	-65.3% (active)	-15.2% (active)	-35.5% (active)	87.5%	69.5%	80.8%	65.3	25.2%	8.78% (active)
O=C(/C=C/c1cccc(Br)c1)c1nc2ccccc2n1Cc1ccc(F)cc1	75.8%	38.3%	33.1%	59.4%	52.2	30.2%	50.5%	62.6	62.9%	8.26% (active)	55.1%	30.7%	-31.6% (active)	7.15% (active)	32.9%	23.8%	58.3%	22.4	63.9%	3.12% (active)
CC(C)N=C([Se])NC(=O)c1cccs1	-2.73% (active)	-2.97% (active)	0.572% (active)	41.1%	17.6	-14.3% (active)	102%	59.4	-14% (active)	-63.3% (active)	39.3%	8.28% (active)	34.9%	27.9%	-28.6% (active)	8.44% (active)	-59.7% (active)	27.5	-57.7% (active)	56%
Cc1ccc2[nH]c(=S)n(-c3ccc(F)cc3)c(=O)c2c1	99%	96.3%	106%	97.9%	100	110%	96.4%	106	98.9%	94.8%	104%	100%	98.9%	107%	100%	90%	98.3%	90.7	105%	118%
O=C(/C=C/c1ccco1)c1nc2ccccc2n1Cc1ccc(F)cc1	79.2%	87.6%	70.9%	62.1%	62.2	56.6%	59.9%	63.4	76%	64.6%	62.7%	88.2%	32.3%	68%	28.7%	65.6%	86.5%	45.4	69.9%	15.8%
CCOC(=O)C1=C(Nc2ccccc2)C(=O)OC12C(=O)Nc1ccccc12 (stereo not given)	103%	97.6%	108%	96.5%	112	114%	102%	95.7	107%	97.6%	101%	105%	105%	111%	80.6%	91.3%	107%	93.5	99.9%	102%
